In the library only some 1.7% were active in any assay of this set; here they are far more common.
ARNT-TACC3 inh: disruptors of ARNT/TACC3 protein interaction, primary screen, biochemical, AlphaScreen, single concentration; Transforming acidic coiled-coil-containing protein 3 (Homo sapiens), Q9Y6A5; AlphaScreen His-ARNT PAS-B/GST-TACC3 binding, luminescence; TACC3 fragment carries E629A point mutation; inhibition, % at 9.99 µM; 390,000 compounds, 0.66% hits; AID 623870, 2012;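 active means mean inhibition of replicates at least 50% and at least half of replicates each reaching 50%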;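 further: 0% = complete ARNT plus TACC3 wells and 100% = ARNT alone without TACC3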
Vif imaging: HIV Vif self-association inhibitors, primary screen, imaging, HEK293T, single point; 340,000 compounds, 0.35% hits; HEK293T cells, Vif self-association by quenched fluorescence, 24 h; AID 602346, 2012; inhibition, % at 7.49 µM; in the data active means inhibition above about 50%, passing the limit was not always enough
H9c2 protect: cardioprotection against H2O2-induced cell death, primary screen, uHTS, H9c2 cells, ATPLite luminescence; H9c2 cardiomyocytes, H2O2 injury protection, 2 h; protection from H2O2 cell death, % at 20 µM; 360,000 compounds, 0.63% hits; AID 588492, 2011;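 active means compounds giving at least 50% protection of heart cells from peroxide-induced death in the single-dose screen, raw or plate-pattern-corrected value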;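 further: 0% = DMSO wells with peroxide and 100% = DMSO wells without peroxide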
N-glyco inh: increase of ERlucT glycosylation luciferase signal, primary screen, N-linked glycosylation inhibitor project, D54 ERlucT cells, luminescence, set 2; D54 ERlucT glycosylation luciferase reporter, 24 h; percent of 100 nM tunicamycin response; reporter increase, % at 12.5 µM; 360,000 compounds, 0.23% hits;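 active means mean luciferase reporter signal, scaled so untreated is 0 and the glycosylation-blocking control 100, at or above a set limit in every replicate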;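 further: luciferase carries N-glycosylation sites so blocking glycosylation raises the light; 0% = median of neutral control wells and 100% = median of 100 nM tunicamycin wells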
aDG glyco up: activators of alpha-DG glycosylation, primary screen, uHTS, Pro5-aDG cells, AlphaScreen; AID 624168, 2012; alpha-DG glycosylation AlphaScreen (IIH6); 0% Pro5, 100% B10-LARGE cell signal; 360,000 compounds, 0.22% hits; activation, % at 10 µM;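 active means activation of at least 8% versus controls, or a plate z-score of at least 8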;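 further: Pro5 are CHO cells carrying HIG-tagged alpha-DG that lacks glycosylation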
* marks the source's active call; other numbers are inactive results.

For CC1(c2ccccc2)NC(=O)N(CC(=O)Nc2cccc(/C=C/c3ccccn3)c2)C1=O (stereo not given) the results were Vif imaging -2, H9c2 protect 68*, N-glyco inh 1 and aDG glyco up 0.
Screening Cc1cc(-c2ccccc2)nc(N/N=C/c2ccccc2)n1 returned ARNT-TACC3 inh 34, Vif imaging 0, H9c2 protect -11, N-glyco inh 1 and aDG glyco up 0.
COc1cc(/C=N/NC(=O)c2cccnc2)ccc1OC(=O)c1ccco1 was read as ARNT-TACC3 inh 0, Vif imaging 10, H9c2 protect 3, N-glyco inh 0 and aDG glyco up 0.
`C[C@H]1CN([C@@H](C)CO)C(=O)c2cc(N(C)C)ccc2O[C@H]1CN(C)C(=O)Nc1ccc(F)cc1` gave ARNT-TACC3 inh -18.
Screening O=C(Nc1ccc(N2CCCC2)c(Cl)c1)c1ccc([N+](=O)[O-])o1 returned ARNT-TACC3 inh 17, Vif imaging 22, H9c2 protect -20, N-glyco inh 46* and aDG glyco up 0.
CCCn1c(NC(=O)c2ccc(Cl)c(S(=O)(=O)N3CCCC3)c2)nc2ccccc21 was read as ARNT-TACC3 inh 0, Vif imaging -16, H9c2 protect 61*, N-glyco inh -5 and aDG glyco up 0.
For OCCOCCN1CCN(C2=Nc3ccccc3Sc3ccccc32)CC1 the results were ARNT-TACC3 inh inactive, Vif imaging inconclusive, H9c2 protect 3, N-glyco inh -3 and aDG glyco up 0.
CN(C)CCc1cc2c(c3c1ccc1ccccc13)OCO2 was read as ARNT-TACC3 inh 31, Vif imaging -1, H9c2 protect 8, N-glyco inh 78* and aDG glyco up 0.
`Cc1ccccc1Oc1nc2c(C)cccn2c(=O)c1/C=C(\C#N)C(=O)Nc1c(C)n(C)n(-c2ccccc2)c1=O` gave ARNT-TACC3 inh -2, Vif imaging 124*, H9c2 protect 13, N-glyco inh 4 and aDG glyco up 0.
O=C(CSc1cccc2cccnc12)N/N=C/c1cccc(O)c1 was read as ARNT-TACC3 inh 27, Vif imaging -5, H9c2 protect 7, N-glyco inh -2 and aDG glyco up 0.
CCCCOc1ccc(C(=O)Oc2cc(C)[nH]c(=O)c2[N+](=O)[O-])cc1 was read as ARNT-TACC3 inh 46*, Vif imaging 2, H9c2 protect 1, N-glyco inh 3 and aDG glyco up 0.
For COc1ccc(N2CCN(CC(=O)Nc3ncc(C)s3)CC2)cc1 the results were ARNT-TACC3 inh -6, Vif imaging 25, H9c2 protect -4, N-glyco inh -1 and aDG glyco up 0.
For O=[N+]([O-])c1ccc(/C=N/N=C/c2ccc([N+](=O)[O-])o2)o1 the results were ARNT-TACC3 inh 2, Vif imaging 53*, H9c2 protect -22, N-glyco inh -19 and aDG glyco up -1.
For CO[C@H]1CN(C)C(=O)c2cc(NC(=O)C3CCC3)ccc2OC[C@@H](C)NC[C@H]1C the results were ARNT-TACC3 inh -6.
COc1cccc(NC(=O)C2CCN(S(=O)(=O)c3ccccc3)CC2)c1 was read as ARNT-TACC3 inh 47*, Vif imaging 1, H9c2 protect 2, N-glyco inh 4 and aDG glyco up 1.
`Cc1ccc2nc(-c3ccccn3)c(Nc3ccccc3C)n2c1` gave ARNT-TACC3 inh 64*, Vif imaging 0, H9c2 protect -2, N-glyco inh 5 and aDG glyco up 2.
For O=C(NNC(=O)c1ccccc1OCc1ccccc1Cl)c1csc(N2CCOCC2)n1 the results were ARNT-TACC3 inh -1, Vif imaging -2, H9c2 protect 52*, N-glyco inh 19 and aDG glyco up 0.
Screening CCn1ccc(C(=O)NC2C(=O)N3C(C(=O)O)=C(C)CSC23)n1 (stereo not given) returned ARNT-TACC3 inh -6, Vif imaging -4, H9c2 protect 5, N-glyco inh 1 and aDG glyco up 0.
For C[C@@H]1CN([C@@H](C)CO)C(=O)c2cc(NS(=O)(=O)c3cccs3)ccc2O[C@@H](C)CCCCO[C@H]1CN(C)CC1CCCCC1 the results were ARNT-TACC3 inh 3.
Screening CCCn1c(=O)c2[nH]c(-c3ccc(OCC(=O)Nc4ccc(C#N)cc4)cc3)nc2n(CCC)c1=O returned ARNT-TACC3 inh -4, Vif imaging 94*, H9c2 protect 94*, N-glyco inh 2 and aDG glyco up 0.
O=C(/C=C/c1ccccc1)Oc1cccc2cccnc12 was read as ARNT-TACC3 inh 47*, Vif imaging -1, H9c2 protect -2, N-glyco inh 0 and aDG glyco up 1.
For COCC#Cc1ccc2c(c1)O[C@H](CN(C)C(=O)NC(C)C)[C@@H](C)CN([C@@H](C)CO)S2(=O)=O the results were ARNT-TACC3 inh 0.
`O=C(NCC(=O)N(Cc1ccccc1)C(C(=O)NC1CCCCC1)c1ccco1)c1ccco1` (stereo not given) gave ARNT-TACC3 inh -7, Vif imaging -4, H9c2 protect 97*, N-glyco inh -2 and aDG glyco up 0.
For O=c1[nH]c2cc(F)ccc2c2ccc(F)cc12 the results were ARNT-TACC3 inh 0, Vif imaging -2, H9c2 protect 62*, N-glyco inh 3 and aDG glyco up 0.
CN1CCN(CC(=O)Nc2nc(-c3c[nH]c4ccccc34)cs2)CC1 was read as ARNT-TACC3 inh 25, Vif imaging -7, H9c2 protect 9, N-glyco inh 3 and aDG glyco up 0.
Screening COC(=O)[C@]12CCCCC=C1N(Cc1cccc3ccccc13)C(=O)[C@H](CC(=O)NCc1ccccc1)C2 returned aDG glyco up 0.
`COc1cc(-c2nc3cnccn3c2Nc2ccc(C)cc2)ccc1O` gave ARNT-TACC3 inh -7, H9c2 protect 0, N-glyco inh 26* and aDG glyco up 0.
For O=C(N/N=C/c1ccccc1C(=O)O)C(=O)N1CCCCC1 the results were ARNT-TACC3 inh 2, Vif imaging 4, H9c2 protect 0, N-glyco inh 1 and aDG glyco up 0.
For O=S(=O)(Nc1cccc2ncccc12)c1cccs1 the results were ARNT-TACC3 inh 58*, Vif imaging 17, H9c2 protect 43, N-glyco inh -19 and aDG glyco up 0.

Assay outcomes: PubChem BioAssay, several laboratories
